PubChem BioAssay AID1159580 (chemical genetic matrix, 2015)
The whole screen tested about 5,500 compounds, of which about 2,000 (36%) were called active. Not shown: some 18% with an inconclusive outcome. Rule as the data show it: active = normalized growth mostly below about 0.91 (no sharp cut-off); inconclusive = no clear call, values can overlap the other calls; inactive = mostly above about 0.92. The list shows a part of the results.

Assay: chemical genetic growth profiling, strain panel (AID 1159580);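 also: tested at 20 µM; growth read once vehicle control cultures reached saturation at 30 °C; 1 = growth at the plate median or of vehicle wells; lower values mean less growth of the strain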
Conditions: growth OD

Measured: normalized growth

C[C@@H]1CC[C@H]2[C@@H](C)C(O)O[C@@H]3O[C@@]4(C)CC[C@@H]1[C@]32OO4 (some centres not stated)
active: S. cerevisiae deletion strains, locus YJR075W, strain HOC1, hits give low values 0.166 | S. cerevisiae deletion strains, locus YKL009W, strain mrt4, hits give low values 0.649 | S. cerevisiae deletion strains, locus YKL068W, hits give low values 0.775 | S. cerevisiae deletion strains, locus YKL085W, strain MDH1 (second series), hits give low values 0.363 | S. cerevisiae deletion strains, locus YKL085W, strain MDH1, hits give low values 0.363 | S. cerevisiae deletion strains, locus YKL160W, strain elf1, hits give low values 0.336 | S. cerevisiae deletion strains, locus YKL190W, strain CNB1, hits give low values 0.231 | S. cerevisiae deletion strains, locus YKR001C, strain vps1, hits give low values 0.587 | S. cerevisiae deletion strains, locus YKR026C, strain gcn3, hits give low values 0.407 | S. cerevisiae deletion strains, locus YKR091W, strain srl3, hits give low values 0.329 | S. cerevisiae deletion strains, locus YLL001W, strain dnm1, hits give low values 0.233 | S. cerevisiae deletion strains, locus YLL026W, hits give low values 0.243 | S. cerevisiae deletion strains, locus YLL041C, strain sdh2, hits give low values 0.3 | S. cerevisiae deletion strains, locus YLR027C, strain aat2, hits give low values 0.261 | S. cerevisiae deletion strains, locus YLR039C, strain RIC1, hits give low values 0.33 | S. cerevisiae deletion strains, locus YLR058C, strain SHM2, hits give low values 0.403 | S. cerevisiae deletion strains, locus YLR102C, strain apc9, hits give low values 0.419 | S. cerevisiae deletion strains, locus YLR113W, strain HOG1, hits give low values 0.323 | S. cerevisiae deletion strains, locus YLR221C, strain rsa3, hits give low values 0.204 | S. cerevisiae deletion strains, locus YLR258W, strain gsy2, hits give low values 0.279 | S. cerevisiae deletion strains, locus YLR262C, strain YPT6 (second series), hits give low values 0.322 | S. cerevisiae deletion strains, locus YLR262C, strain YPT6, hits give low values 0.486 | S. cerevisiae deletion strains, locus YLR268W, strain sec22, hits give low values 0.248 | S. cerevisiae deletion strains, locus YLR320W, strain mms22, hits give low values 0.236 | S. cerevisiae deletion strains, locus YLR330W, strain CHS5, hits give low values 0.307 | S. cerevisiae deletion strains, locus YLR342W, strain FKS1 (second series), hits give low values 0.483 | S. cerevisiae deletion strains, locus YLR342W, strain FKS1, hits give low values 0.563 | S. cerevisiae deletion strains, locus YLR357W, strain rsc2, hits give low values 0.358 | S. cerevisiae deletion strains, locus YLR370C, strain arc18, hits give low values 0.384 | S. cerevisiae deletion strains, locus YLR371W, strain rom2, hits give low values 0.528 | S. cerevisiae deletion strains, locus YLR384C, strain iki3, hits give low values 0.771 | S. cerevisiae deletion strains, locus YLR418C, strain cdc73, hits give low values 0.254 | S. cerevisiae deletion strains, locus YML016C, strain PPZ1, hits give low values 0.214 | S. cerevisiae deletion strains, locus YML032C, strain rad52, hits give low values 0.367 | S. cerevisiae deletion strains, locus YML120C, strain ndi1, hits give low values 0.29 | S. cerevisiae deletion strains, locus YML124C, strain tub3, hits give low values 0.421 | S. cerevisiae deletion strains, locus YMR058W, strain fet3, hits give low values 0.361 | S. cerevisiae deletion strains, locus YMR078C, strain ctf18, hits give low values 0.401 | S. cerevisiae deletion strains, locus YMR125W, strain sto1, hits give low values 0.462 | S. cerevisiae deletion strains, locus YMR129W, hits give low values 0.266 | S. cerevisiae deletion strains, locus YMR205C, strain PFK2, hits give low values 0.366 | S. cerevisiae deletion strains, locus YMR223W, strain ubp8, hits give low values 0.31 | S. cerevisiae deletion strains, locus YMR231W, strain pep5, hits give low values 0.84 | S. cerevisiae deletion strains, locus YMR263W, strain SAP30, hits give low values 0.47 | S. cerevisiae deletion strains, locus YNL067W, strain RPL9B, hits give low values 0.288 | S. cerevisiae deletion strains, locus YNL071W, strain lat1, hits give low values 0.167 | S. cerevisiae deletion strains, locus YNL128W, strain TEP1, hits give low values 0.167 | S. cerevisiae deletion strains, locus YNL153C, strain GIM3, hits give low values 0.285 | S. cerevisiae deletion strains, locus YNL183C, strain NPR1, hits give low values 0.266 | S. cerevisiae deletion strains, locus YNL209W, strain ssb2, hits give low values 0.195 | S. cerevisiae deletion strains, locus YNL233W, strain BNI4, hits give low values 0.292 | S. cerevisiae deletion strains, locus YNL248C, strain rpa49, hits give low values 0.384 | S. cerevisiae deletion strains, locus YNL250W, strain rad50, hits give low values 0.508 | S. cerevisiae deletion strains, locus YNL271C, strain bni1, hits give low values 0.505 | S. cerevisiae deletion strains, locus YNL298W, strain CLA4, hits give low values 0.298 | S. cerevisiae deletion strains, locus YNL307C, strain MCK1, hits give low values 0.125 | S. cerevisiae deletion strains, locus YNL322C, strain KRE1 (second series), hits give low values 0.493 | S. cerevisiae deletion strains, locus YNL322C, strain KRE1, hits give low values 0.349 | S. cerevisiae deletion strains, locus YNR049C, strain mso1, hits give low values 0.412 | S. cerevisiae deletion strains, locus YNR052C, strain pop2, hits give low values 0.788 | S. cerevisiae deletion strains, locus YOL006C, strain TOP1, hits give low values 0.16 | S. cerevisiae deletion strains, locus YOL147C, strain pex11, hits give low values 0.256 | S. cerevisiae deletion strains, locus YOR001W, strain rrp6, hits give low values 0.287 | S. cerevisiae deletion strains, locus YOR061W, strain CKA2, hits give low values 0.475 | S. cerevisiae deletion strains, locus YOR069W, strain VPS5, hits give low values 0.564 | S. cerevisiae deletion strains, locus YOR070C, strain gyp1, hits give low values 0.277 | S. cerevisiae deletion strains, locus YOR080W, strain dia2, hits give low values 0.431 | S. cerevisiae deletion strains, locus YOR083W, strain WHI5, hits give low values 0.3 | S. cerevisiae deletion strains, locus YOR106W, strain vam3, hits give low values 0.288 | S. cerevisiae deletion strains, locus YOR136W, strain idh2, hits give low values 0.321 | S. cerevisiae deletion strains, locus YOR144C, strain elg1, hits give low values 0.449 | S. cerevisiae deletion strains, locus YOR184W, strain ser1, hits give low values 0.131 | S. cerevisiae deletion strains, locus YOR231W, strain MKK1, hits give low values 0.37 | S. cerevisiae deletion strains, locus YOR265W, strain rbl2, hits give low values 0.327 | S. cerevisiae deletion strains, locus YOR270C, strain vph1, hits give low values 0.187 | S. cerevisiae deletion strains, locus YOR290C, strain snf2, hits give low values 0.302 | S. cerevisiae deletion strains, locus YOR316C, strain cot1, hits give low values 0.433 | S. cerevisiae deletion strains, locus YPL051W, strain arl3, hits give low values 0.374 | S. cerevisiae deletion strains, locus YPL055C, strain LGE1, hits give low values 0.331 | S. cerevisiae deletion strains, locus YPL078C, strain atp4, hits give low values 0.248 | S. cerevisiae deletion strains, locus YPL106C, strain sse1, hits give low values 0.263 | S. cerevisiae deletion strains, locus YPL240C, strain hsp82, hits give low values 0.313 | S. cerevisiae deletion strains, locus YPL241C, strain CIN2, hits give low values 0.323 | S. cerevisiae deletion strains, locus YPL256C, strain CLN2, hits give low values 0.419 | S. cerevisiae deletion strains, locus YPR119W, strain clb2, hits give low values 0.424 | S. cerevisiae deletion strains, locus YPR141C, strain kar3, hits give low values 0.494 | S. cerevisiae deletion strains, locus YPR163C, strain tif3, hits give low values 0.314 | S. cerevisiae deletion strains, locus YPR167C, strain met16, hits give low values 0.386 | S. cerevisiae deletion strains, strain wtn01, hits give low values 0.249 | S. cerevisiae strains, strain wild type, hits give low values 0.27
inactive: S. cerevisiae deletion strains, locus YMR307W, strain GAS1, hits give low values 0.661 | S. cerevisiae deletion strains, locus YOL012C, strain htz1 0.255
